From PubChem
ALDH1A1 inh – ALDH1A1 (human) enzyme inhibition; P00352; Purified ALDH1A1, NADH fluorescence, propionaldehyde substrate; 220,000 tested, 7.3% active; Potency, µM (highest dose often 75.3 µM), without a hit: at the highest dose activity, negative = inhibition, usual class: inhibitors; AID 1030;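 note: plate controls were no enzyme wells and a reference inhibitor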
Target sequence (P00352 whole entry, looked up): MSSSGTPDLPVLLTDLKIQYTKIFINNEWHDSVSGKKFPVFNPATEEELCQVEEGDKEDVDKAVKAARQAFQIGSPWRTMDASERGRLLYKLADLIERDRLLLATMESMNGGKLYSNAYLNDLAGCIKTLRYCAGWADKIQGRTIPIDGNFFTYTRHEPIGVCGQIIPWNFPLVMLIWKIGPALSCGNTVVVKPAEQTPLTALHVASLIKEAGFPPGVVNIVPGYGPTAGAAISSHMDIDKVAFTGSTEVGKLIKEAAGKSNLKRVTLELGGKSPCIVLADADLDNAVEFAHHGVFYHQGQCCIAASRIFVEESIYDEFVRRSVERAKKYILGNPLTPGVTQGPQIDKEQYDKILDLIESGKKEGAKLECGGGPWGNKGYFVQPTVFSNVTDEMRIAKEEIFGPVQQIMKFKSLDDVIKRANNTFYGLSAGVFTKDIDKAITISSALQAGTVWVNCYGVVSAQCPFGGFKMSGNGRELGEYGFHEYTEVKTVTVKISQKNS
HPGD inh – HPGD (human) dehydrogenase inhibition; purified HPGD, NADH fluorescence kinetic, PGE2 substrate; Potency, µM, for inactives: at the highest dose activity change, negative = inhibition, hits mostly inhibitors; 150,000 tested, 4.3% active; P15428; note: % is set by controls: 0 for no effect and ±100 for the full control effect
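NADH formation kinetics: reaction with 30 uM PGE2 and 1 mM NAD+ (final), 20 nM enzyme, Tris-HCl pH 8 with Tween 20, after 15 min compound preincubation at room temperature. Fluorescence change, last versus first of five reads.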
LMNA splice mod – modulators of lamin A splicing; HeLa LMNA splicing GFP/RFP minigene ratio, 48 h; Potency, µM (titrated, usually from 46.1 µM), for the others: at the top dose ratio change, negative = inhibition, actives largely listed as inhibitors; 200,000 tested, 0.01% active; AID 1487; active = well fitted inhibition curve with a large enough effect in the signal ratio, with a control signal flat, not every such curve was filed as active; inconclusive = small, poorly fitted or top-dose-only effect, or effect the other way, or a change in a side signal; the % refers to the signal ratio; note: % is set by controls: 0 for no effect and ±100 for the full control effect
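S3 HeLa stable clones carrying a lamin A-EGFP splicing minigene plus DsRed2 were seeded at 600 cells/well in Opti-MEM with 2% FBS, pin-dosed and incubated 48 h at 37°C. Acumen cytometry (488 nm) gave the GFP/RFP total-intensity ratio.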
HTT aggregate – inhibitors of mutant huntingtin aggregate formation in PC12 cells; PC12 HttQ103-GFP aggregates, Acumen cytometry, 40 h; Potency, µM (doses to about 46.1 µM), for the others: at the top dose activity change, negative = inhibition, actives largely listed as inhibitors; 220,000 tested, 1.1% active; AID 1688; active = well fitted curve in the direction sought with a large enough effect; inconclusive = small, poorly fitted or top-dose-only effect, or another doubt; inactive = no such curve, though single readings can be large; an effect the other way counts as inactive or inconclusive; note: % is set by controls: 0 for no effect and ±100 for the full control effect; nearly all actives have a fitted effect of over 60% in size
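Compounds (qHTS titration) were added to PC12 cells expressing an ecdysone-driven HTT exon 1 Q103–GFP fusion after induction with 100 nM tebufenozide. Aggregate formation was measured as GFP objects in cell lysates.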
KDM4E inh – inhibitors of human JMJD2E histone demethylase; JMJD2E catalytic domain, FDH-coupled NADH fluorescence (FDH is formaldehyde dehydrogenase); 230,000 tested, 1.6% active; AID 2147; B2RXH2; Potency, µM (highest dose often 57.1 µM), for the others: top-dose activity change, negative = inhibition, most hits filed as inhibitors;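 note: 0% = wells with enzyme and -100% = buffer wells without enzyme; nearly all actives have a fitted effect of over 50% in size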
Target sequence (B2RXH2 1-337 limits assumed): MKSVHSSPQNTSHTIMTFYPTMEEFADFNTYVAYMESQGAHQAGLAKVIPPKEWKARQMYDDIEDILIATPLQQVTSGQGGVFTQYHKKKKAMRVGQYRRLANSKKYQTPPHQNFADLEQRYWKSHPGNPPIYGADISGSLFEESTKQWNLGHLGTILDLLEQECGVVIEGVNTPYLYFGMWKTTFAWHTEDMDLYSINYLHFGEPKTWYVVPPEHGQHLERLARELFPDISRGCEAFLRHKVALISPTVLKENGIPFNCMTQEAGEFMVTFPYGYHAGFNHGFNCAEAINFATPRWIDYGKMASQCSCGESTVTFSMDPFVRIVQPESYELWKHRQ
HTT cytoprotect – Huntington cell model cytoprotection by ATP luminescence; PC12 HTT-Q103 induced, cytoprotection, ATP luminescence, 40 h; Potency, µM (top dose mostly 56.4 µM), without a hit: cytoprotection (ATP increase), actives largely listed as activators; 230,000 tested, 0.14% active; active = well fitted curve in the direction sought with a large enough effect; inconclusive = small, poorly fitted or top-dose-only effect, or another doubt; inactive = no such curve, though single readings can be large; an effect the other way counts as inactive or inconclusive; note: % of control where 0% means no effect; nearly all actives have a fitted effect of over 45% in size
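Readout: ATPlite luminescence (ATP level). Model: stable PC12, inducible Htt exon1 Q103-GFP. Inducer: tebufenozide, 100 nM final. Compounds: dose series. No G418 in medium.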
* = called active by the depositor; ? = inconclusive; . = no result given; [ ] = remark or other dose. Hits are enriched below; roughly 9.2% of the tested compounds scored in any of these assays. Unless noted, calls come from the whole dose curve; as a rule, active = well fitted inhibition curve with a large enough effect (not every such curve was filed as active); inconclusive = small, poorly fitted or top-dose-only effect, or another doubt; inactive = no such curve, though single readings can be large or run the other way. Potency is the fitted concentration of half-maximal effect.

SMILES	ALDH1A1 inh	HPGD inh	LMNA splice mod	HTT aggregate	KDM4E inh	HTT cytoprotect
CC1Cc2ccccc2N1c1ncnc2nc[nH]c12 (centres undefined)	2.5%	-3.8%	?	11.2µM*	0.6%	6.8%
COC(=O)c1ccc(NC(=O)Cc2ccc(F)cc2)cc1	3.5%	.	3.7%[46 µM]	0.6%	-4.1%	-17.5%
COC(=O)c1[nH]nc2c1C(=O)N(C1CCCCC1)C2=O	?	-23.8%	?	15.7%	-3.9%	18.2%
O=C(CN1CCN(c2ccccn2)CC1)Nc1ccccc1	-5.3%	-20.2%	11.4%	4.0%	-4.0%	8.1%
CCCn1c(SCC(=O)c2cc(OC)ccc2OC)nnc1C(C)C	?	-7.2%	2.3%	-4.5%	2.6%	-18.0%
CCN1C(=O)/C(=C\c2ccc(-c3ccc([N+](=O)[O-])cc3OC)o2)SC1=Nc1cccc(C(=O)O)c1	0.631µM*	.	?	0.9%	-25.3%	.
CC(C)n1c(=S)[nH]c2c1c(=O)[nH]c(=O)n2C	2µM*	8.91µM*	10.3%	12.3%	7.94µM*	-16.8%
COc1ccc(OC)c(NC(=O)CNC(=O)c2cccs2)c1	6.7%	-5.8%	0.6%	0.6%[9.22 µM]	9.0%	1.3%
Cc1nc2cnc(N3CCOCC3)nc2n(Cc2cccs2)c1=O	?	-14.3%	.	.	.	-63.0%
C/C(N)=C(/C#N)C(=O)CSc1nnc(Nc2cccc(C)c2C)s1	?	28.2µM*	-8.6%	-15.1%	-1.0%	-12.2%
COc1ccc(CNc2nc(SCc3cc(=O)n4cc(Cl)ccc4n3)nc3ccccc23)cc1	9.0%	.	-4.7%	14.1%	?	15.9%[10 µM]
O=C(OCCN1C(=O)c2ccccc2C1=O)c1ccccc1	-8.7%	.	.	-18.3%	4.8%	17.0%
O=C(CN1C(=O)C2C3C=CC(C3)C2C1=O)OCC(=O)c1ccccc1 (centres undefined)	-0.4%	25.1µM*	2.3%	10.9%	0.1%	0.9%[10 µM]
Clc1cccc(-c2ccc(CNCCCN3CCOCC3)o2)c1	28.2µM*	.	.	11.7%	-9.7%	-22.7%
Fc1ccccc1-c1csc(=Nc2cccnc2)n1CC1CCCO1 (centres undefined)	2.3%	-27.2%	?	3.4%	-1.4%	9.1%[10 µM]
CCC(C)Oc1cc(-c2ccnc(Nc3cccc(Cl)c3)n2)ccn1 (centres undefined)	.	.	.	-18.0%[9.22 µM]	-13.7%	24.6%[10 µM]
COc1ccccc1NS(=O)(=O)c1cc(NC(=O)c2sccc2C)ccc1N1CCCC1	10µM*	.	-21.4%[46 µM]	26.8%	?	-25.3%
Cc1cc(Nc2nnnn2-c2ccccc2)n(-c2ccc(Cl)cc2)n1	-20.2%	-16.4%	?	15.8µM*	-4.1%	9.4%[10 µM]
CC(C)C(=O)N1c2nc(C(C)C)nn2C2(CCCCC2)[C@@H]2CCCC[C@@H]21	.	.	-4.8%[46 µM]	.	.	.
COc1ccc(C)cc1NC(=O)NCCn1nnc2cc(S(=O)(=O)N(C)C)ccc21	.	.	10.3%[46 µM]	.	.	.
COc1ccc([N+](=O)[O-])cc1COc1cc(C)cc2oc(=O)cc(-c3ccccc3)c12	2µM*	-22.6%	?	11.3%	0.8%	-43.4%
Cn1c(CC(=O)Nc2ccc(Cl)c(Cl)c2)nnc1SCC(=O)N1CCN(c2ccccc2)CC1	-2.3%	0.2%	17.9%	?	4.8%	-35.8%
Oc1ccc(/C=N/N=C(c2ccccc2)c2ccccc2)c(O)c1O	7.08µM*	15.8µM*	?	?	14.1µM*	11.4%[10 µM]
O=C(CNC(=S)N(Cc1ccccc1)Cc1cccnc1)NCc1ccccc1	17.8µM*	.	.	-7.0%	-6.2%	-14.2%
COC(=O)c1cc(NC(=O)C2CCCN(S(=O)(=O)c3c(C)n[nH]c3C)C2)cc(C(=O)OC)c1 (centres undefined)	-2.8%	.	.	6.1%	-6.2%	-15.3%
SMILES	ALDH1A1 inh	HPGD inh	LMNA splice mod	HTT aggregate	KDM4E inh	HTT cytoprotect
O=C(c1cc(-c2ccccc2Cl)on1)N1CCN(C(=O)c2ccco2)CC1	2.0%	-19.0%	15.4%	7.7%	1.2%	-23.0%
CC1(c2nnc(-c3ccncc3)o2)CC(c2ccc(F)cc2)=NO1 (centres undefined)	.	.	.	-22.2%[9.22 µM]	-8.2%	-13.8%[10 µM]
Cc1ccc(S(=O)(=O)NC(CC(=O)NCc2ccco2)c2ccco2)cc1 (centres undefined)	25.1µM*	-12.7%	-5.2%	10.7%	-0.8%	4.6%[10 µM]
CCOC(=O)Cc1csc(/C(=N/O)C(N)=O)n1	28.2µM*	-12.3%	?	4.8%	-27.1%	3.0%
O=C(CNC(=O)C1COc2ccccc2O1)N/N=C\c1cccc(O)c1 (centres undefined)	9.9%	-0.5%	-12.9%	-5.0%	-4.9%	13.1%[10 µM]
O=C(CSc1nc2ccccc2c(=O)[nH]1)Nc1ccc(S(=O)(=O)N2CCCC2)cc1	2.24µM*	14.1µM*	?	-15.3%	-3.7%	-27.1%[10 µM]
O=C(Nc1nc(-c2ccccc2)cs1)c1cccc([N+](=O)[O-])c1	?	-19.1%	0.9%	?	-1.4%	-52.7%
COc1ccc(-n2cc(-c3ccc(OC(F)F)cc3)[n+]3c2CCCCC3)cc1	2.8%	.	?	15.8µM*	4.9%	-4.6%[10 µM]
CNC(=O)C1CCC(Cn2c(=O)c3sccc3n(CC(=O)NCc3ccc(F)cc3)c2=O)CC1 (centres undefined)	.	.	19.8%[46 µM]	.	.	.
C=C1C(=O)[C@@]23[C@H](O)C[C@@H]4C(C)(C)CC[C@H](O)[C@@]4(C)[C@@H]2CC[C@@H]1[C@H]3O	0.2%	-21.4%	?	2.82µM*	1.9%	.
Cn1c(CO)cnc1SCc1ccc([N+](=O)[O-])cc1	28.2µM*	-2.0%	-7.1%	-13.1%	?	-38.6%
O=S(=O)(Nc1ccc(Cl)cc1)c1ccc(N2CCOCC2)c(NC(=S)NC2CC2)c1	8.91µM*	.	-2.6%[46 µM]	-20.7%	-15.1%	-3.4%
Cc1ccc(OCC(=O)NC(=S)Nc2ccc3c4c(cccc24)CC3)cc1	10µM*	-11.5%	-6.9%	?	3.6%	.
Cc1ccc2cc(CN(Cc3ccccc3)Cc3nnnn3C3CCCC3)c(=O)[nH]c2c1	10µM*	-22.4%	?	?	?	-12.9%[10 µM]
CN1/C(=C\C(=S)NC(=O)c2ccc([N+](=O)[O-])cc2)C(C)(C)c2ccccc21	35.5µM*	-1.4%	-17.0%	?	-11.2%	32.1%[10 µM]
Cc1nnc(N/N=C/c2ccc(-c3ccccc3F)o2)n1N	-1.0%	.	.	-14.7%	?	-60.0%
Cc1ccc(S(=O)(=O)NCCN=C(CN2CCCC2)NS(=O)(=O)c2ccc(C)cc2)cc1	4.47µM*	0.7%	3.9%	?	0.6%	-24.8%
CO[C@H]1COC(=O)CCC[C@H](C)[C@@H](OC)COC(=O)C/C=C\[C@@H]1C	12.0%[13.5 µM]	.	.	.	.	-2.5%[10 µM]
COc1ccc(-c2csc(NC(=O)c3ccccc3NS(=O)(=O)c3ccc(F)c(F)c3)n2)cc1	?	.	31.8%[46 µM]	2.51µM*	?	-66.1%[10 µM]
COc1cccc(NC(=O)CSc2cc(C)[nH]c(=O)n2)c1	.	.	11.7%[46 µM]	.	.	.
O=C(Nc1ccc(F)cc1)C(c1ccccc1)N1CCN(S(=O)(=O)c2ccc3ccccc3c2)CC1 (centres undefined)	?	-15.0%	-3.9%	-15.0%	3.9%	-2.9%[10 µM]
